uPA surface inh: cell surface uPA generation inhibition | 330,000 compounds, 0.31% hits | AID 540303 | Potency, µM (highest dose often 38.3 µM), usual class: inhibitors | cell surface uPA generation assay, qHTS; active means well fitted inhibition curve with a large enough effect; inconclusive means small, poorly fitted or top-dose-only effect; inactive means no such curve, though single readings can be large or run the other way; tested in mouse RAW 264.7 cells; further: nearly all actives have a fitted effect of over 55% in size
TDP1 cell noCPT: qHTS for Inhibitors of human tyrosyl-DNA phosphodiesterase 1 (TDP1): qHTS in cells in absence of CPT; DT40 Tdp1-/- hTDP1 cells, no CPT, ATP luminescence, 48 h; AID 686978, 2013; 420,000 compounds, 15% hits; Potency, µM (titrated, usually from 46.2 µM), actives largely listed as inhibitors; further: nearly all actives have a fitted effect of over 55% in size
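Chicken DT40 Tdp1-/- cells stably complemented with human TDP1 were seeded at 400 cells/well with DMSO in place of 20 nM camptothecin. After compound pinning, cells grew at least 48 hr at 37 °C; viability read by CellTiter-Glo luminescence.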
HT1080 IDH1KD tx: kills HT-1080 cells with IDH1 knockdown; HT-1080 IDH1 knockdown viability, ATP luminescence, 48 h; Potency, µM (series often up to 46.1 µM), actives largely listed as cytotoxic; 360,000 compounds, 2% hits
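In this qHTS, HT-1080 cells depleted of IDH1 are exposed for 48 h at 37 °C to compound titrations. Toxicity is scored from CellTiter-Glo luminescence, with DMSO as full viability and medium alone as none.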
IL1B secr inh: blocks inflammasome-driven IL-1 beta release; THP-1 LPS/ATP IL-1B secretion, AlphaLISA, 16 h; hits give low values; activity change, % at 57.5 µM; 360,000 compounds, 4.7% hits; AID 743279; in the data active means activity change below about -50%; inconclusive means mostly about -30% to -49%
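THP-1 cells pretreated 1 hr with compounds (up to 57.5 uM final), then stimulated with LPS (250 ng/mL final) plus ATP (1.25 mM final); secreted IL-1B measured by AlphaLISA after 16 hr, decreased signal indicating inhibition.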
DT40 TDP1 CPT: DT40-hTDP1 cell growth loss with CPT | chicken DT40 Tdp1-/-;hTDP1 cells + 20 nM CPT, ATP luminescence, 48 h | Potency, µM (doses to about 46.2 µM), actives largely listed as inhibitors | 420,000 compounds, 12% hits | AID 686979; further: nearly all actives have a fitted effect of over 55% in size
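Cell growth measured by CellTiter-Glo luminescence after a minimum 48 h, 37 C compound exposure with 20 nM CPT in Tdp1-knockout DT40 cells stably expressing hTDP1, seeded 400/well; qHTS titration format.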
HT1080NT lethal: kills 2HG-producing HT-1080-NT fibrosarcoma cells | HT-1080-NT fibrosarcoma viability, CellTiter-Glo ATP luminescence, 48 h | Potency, µM (series often up to 46.1 µM), actives largely listed as cytotoxic | 360,000 compounds, 1.6% hits;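 further: NT is the 2HG producing partner of a matched IDH1 knockdown line; nearly all actives have a fitted effect of over 55% in size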
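A 48-hour cytotoxicity screen used HT-1080-NT cells plated 2 hours before compound delivery. ATP-based CellTiter-Glo luminescence measured viability, normalized to DMSO and no-cell controls.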
Each line names hits and unclear results; the compound was inactive in the other large screens. Rows were chosen to be rich in hits. Some 19% of all compounds tested hit in one or more screens of this group. Unless noted, the call rests on the fitted dose curve; in most records, active means well fitted curve in the direction sought with a large enough effect; inconclusive means small, poorly fitted or top-dose-only effect, or another doubt; inactive means no such curve, though single readings can be large; an effect the other way counts as inactive or inconclusive.

COc1cccc(Sc2nc(N(C)C)ncc2S(=O)(=O)c2ccc(Cl)cc2)c1	TDP1 cell noCPT inconclusive, DT40 TDP1 CPT inconclusive (no result: uPA surface inh, IL1B secr inh)
O=C(Nc1ccc(Cl)cc1)Nc1ccccc1Sc1ncc([N+](=O)[O-])s1	uPA surface inh inconclusive, TDP1 cell noCPT 6.5µM, HT1080 IDH1KD tx inconclusive, DT40 TDP1 CPT 6.5µM, HT1080NT lethal inconclusive
CC(C)(C)OC(=O)N1CCC[C@H]1C(=O)NCc1ccc(Cl)cc1Cl	TDP1 cell noCPT inconclusive, DT40 TDP1 CPT inconclusive (no result: uPA surface inh)
CC(Oc1ccccc1)C(=O)N1CCN(S(=O)(=O)c2ccc(OC(F)(F)F)cc2)CC1 (stereo not given)	TDP1 cell noCPT inconclusive, DT40 TDP1 CPT 18µM (no result: uPA surface inh)
CN(Cc1ccccc1)C1=CC(=[N+]2CCCCC2)CC(C)(C)C1	uPA surface inh inconclusive, TDP1 cell noCPT 0.01µM, HT1080 IDH1KD tx inconclusive, IL1B secr inh -70, DT40 TDP1 CPT 0.15µM, HT1080NT lethal inconclusive
CCn1c(=N)n(CC(O)c2ccco2)c2ccccc21 (stereo not given)	none (no result: uPA surface inh)
O=C(c1ccc2[nH]c(=O)c(=O)[nH]c2c1)N1CCc2ccccc2C1	none
Cc1ccc(N(O)C(C)(C)C)cc1	TDP1 cell noCPT 16µM, DT40 TDP1 CPT 23µM
Cc1ccc(S(=O)(=O)NC(=O)Nc2ccc(N(C)C)cc2)cc1	TDP1 cell noCPT 16µM, HT1080 IDH1KD tx inconclusive, IL1B secr inh -80, DT40 TDP1 CPT 21µM
Cc1ncoc1C(=O)NC1CCCc2c1cnn2-c1cc(F)cc(F)c1 (stereo not given)	TDP1 cell noCPT 26µM (no result: uPA surface inh)
COc1ccccc1CCn1cnc2c3cc(C)ccc3n(C)c2c1=O	TDP1 cell noCPT 12µM, DT40 TDP1 CPT 18µM
O=C1Nc2ccccc2C(=O)C1(Cl)Cc1ccccc1 (stereo not given)	TDP1 cell noCPT 5.2µM, DT40 TDP1 CPT 6.5µM
Cc1ccc(S(=O)(=O)NCC(=O)NCc2ccncc2)cc1	none
CC(NC(=O)[C@H](C)N1C(=O)N2CCc3c([nH]c4ccccc34)[C@@]2(C)C1=O)c1ccccc1 (stereo not given in full)	TDP1 cell noCPT inconclusive, DT40 TDP1 CPT 16.4µM
Cc1ccc2cc(CN(C(=O)c3ccco3)c3ccccc3C)c(=O)[nH]c2c1	TDP1 cell noCPT 21µM, DT40 TDP1 CPT inconclusive
C(=C\c1ccccc1)/CN1CCN(C(c2ccccc2)c2nnnn2Cc2ccccc2)CC1 (stereo not given)	TDP1 cell noCPT inconclusive, HT1080 IDH1KD tx inconclusive, DT40 TDP1 CPT 29µM, HT1080NT lethal inconclusive (no result: uPA surface inh)
COc1cc(CO)ccc1OCc1ccc(Cl)nc1	none
COc1cc(/C=C/C(=O)OC(C)C(=O)c2ccccc2)cc(OC)c1OC (stereo not given)	TDP1 cell noCPT 15µM, DT40 TDP1 CPT 21µM
COc1ccc(N(CC(=O)Nc2ccc(C)c(C)c2)S(=O)(=O)c2ccc(C)cc2)cc1OC	none (no result: uPA surface inh, HT1080 IDH1KD tx, IL1B secr inh, HT1080NT lethal)
Cc1cnc(C)c(Nc2nc(C(N)Cc3ccc(Cl)cc3)cs2)n1 (stereo not given)	TDP1 cell noCPT 18µM, HT1080 IDH1KD tx 23µM, DT40 TDP1 CPT 8.2µM, HT1080NT lethal 18µM (no result: uPA surface inh)
CCOC(=O)c1ccc(NC(=O)NNS(=O)(=O)c2cc(OC)ccc2OC)cc1	none
O=C(c1cccc(F)c1)N1CCC2(CCCN(Cc3ccccc3)C2)CC1	none (no result: uPA surface inh, HT1080 IDH1KD tx, IL1B secr inh, HT1080NT lethal)
COc1ccc(OC)c(NC(=O)Nc2nnc(COCCO)s2)c1	none (no result: uPA surface inh)
CCCNC(=O)Cn1cnc2sc(C(=O)N3CCN(Cc4ccc5c(c4)OCO5)CC3)c(C)c2c1=O	none
COc1ccc(CCN2CC(C(=O)OCC(=O)c3c(N)n(CC(C)C)c(=O)n(C)c3=O)CC2=O)cc1OC (stereo not given)	TDP1 cell noCPT 13µM, DT40 TDP1 CPT 21µM (no result: uPA surface inh)
COc1cc(NC(=O)CNC(c2ccccc2)c2ccccc2)cc(OC)c1OC	TDP1 cell noCPT 21µM, DT40 TDP1 CPT 26µM
CN(C)c1ccc(/C=C/C(=O)c2cccnc2)cc1	IL1B secr inh inconclusive
CCOc1ccc(N2CC(NC(=O)C(=O)c3c[nH]c4ccccc34)CC2=O)cc1 (stereo not given)	TDP1 cell noCPT inconclusive (no result: uPA surface inh, HT1080 IDH1KD tx, IL1B secr inh, HT1080NT lethal)
CC(=O)c1c(C)[nH]c(C(=O)OC(C)C(=O)NC2CCCCC2)c1C (stereo not given)	TDP1 cell noCPT inconclusive (no result: uPA surface inh)

Screening data as filed in PubChem BioAssay.
